The test system of test [1] is XIP peptide (Xip251-270) binding. Description: XIP fragment 251-270 binding compounds – biochemical, small-molecule microarray, fluorescence 635/667 nm, 0.1 µg/mL protein, primary screen (AID 1182). The note with it: fluorescent protein binding, 635 nm, higher = more signal, called active from +8 up or from −8 down.
A further test deals with XIP peptide (Xip251-270). Briefly: compounds binding XIP fragment 251-270 – biochemical, small-molecule microarray, fluorescence 635/667 nm, 0.5 µg/mL protein, primary screen (AID 1183). As to conditions: fluorescence 635 nm, higher = more signal.
Test [2] is described as follows: blood-stage malaria parasite viability loss – strain 3D7, DAPI fluorescence, 100 nL, primary screen (AID 1184).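 Further: parasites grown inside human red blood cells in medium with human serum.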 As to conditions: P. falciparum 3D7 growth, 3 d, higher = more signal.
Test [3] deals with Homeobox protein Hox-A13 (Mus musculus) (UniProt Q62424). Briefly: disruptors of Hoxa13 oligonucleotide interaction – biochemical, fluorescence polarization, labeled oligonucleotide, primary screen (AID 1185). The note with it: Hoxa13:DNA binding, 15 min, higher = more signal, called active from +8 up or from −8 down. Background: In fluorescence polarisation assays a small probe gives low polarisation when free and higher when bound to something large.
Homeobox protein Hox-A13 (Mus musculus), sequence (Q62424 whole entry, looked up): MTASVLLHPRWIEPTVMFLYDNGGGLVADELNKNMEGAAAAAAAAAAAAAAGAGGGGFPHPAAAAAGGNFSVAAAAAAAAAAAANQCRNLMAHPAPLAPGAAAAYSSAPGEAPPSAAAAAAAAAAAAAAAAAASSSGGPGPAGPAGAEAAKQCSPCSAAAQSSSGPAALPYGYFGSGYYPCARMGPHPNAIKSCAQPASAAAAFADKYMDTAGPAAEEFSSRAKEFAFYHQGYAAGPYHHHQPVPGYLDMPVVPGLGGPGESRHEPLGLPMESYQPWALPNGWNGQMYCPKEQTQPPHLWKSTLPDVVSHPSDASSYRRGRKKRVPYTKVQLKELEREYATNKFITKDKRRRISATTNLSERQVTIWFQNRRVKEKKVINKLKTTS

The nature of test [4]: blockers of DNA damage checkpoint Chk1 activation – imaging, HeLa, hydroxyurea, phospho-Chk1 antibody, percent positive cells, primary screen (AID 1186). As to conditions: hydroxyurea-induced phospho-Chk1 immunofluorescence imaging, higher = more signal.
The nature of test [5]: blockers of DNA damage checkpoint Chk1 activation – imaging, HeLa, hydroxyurea, phospho-Chk1 nuclear intensity, primary screen (AID 1187). As to conditions: hydroxyurea-induced phospho-Chk1 immunofluorescence imaging, higher = more signal.

SMILES strings stand for the structures. The source made the active and inactive calls. Unless noted, how the calls were made is not given here.

As for `CCOC(=O)C[C@H]1[C@H](OC(=O)c2ccc(-c3ccccc3)cc2)[C@@H](NC(=O)c2ccc(-c3ccccc3)cc2)c2cc(OCCCO)ccc2N1C(=O)c1ccccc1`, the figures for the composite z-score (in test [1]; with XIP peptide (Xip251-270)) were 1.11 (inactive) and 0.426, respectively. Besides, the z-score was -0.482 in test [2], -1.22 (inactive) in test [3], -0.166 (inactive) in test [4] and 0.205 (inactive) in test [5].

`O=C1O[C@@H](c2ccccc2)[C@@H](c2ccccc2)N2[C@@H](c3ccc(OCCO)cc3)[C@]3(C(=O)Nc4ccc(C#CC5=CCCCC5)cc43)[C@@H](C(=O)Nc3nc4ccccc4s3)[C@H]12`: the composite z-score in test [1] is -0.487 (inactive); in the test with XIP peptide (Xip251-270), 0.646. The z-score in test [2] was -1.38; in test [3] it was -15.3 (active); in test [4] it was -0.176 (inactive); in test [5], -0.282 (inactive).

Regarding `CC(C)(C)OC(=O)CC[C@]1(C(=O)N2CCOCC2)COC(c2ccc(OCCCO)cc2)=N1`, the composite z-score in test [1] is -0.199 (inactive); in the test with XIP peptide (Xip251-270), 0.0906. The z-score was 0.33 in test [2], -3.78 (inactive) in test [3], -0.16 (inactive) in test [4] and -0.0926 (inactive) in test [5].

Take `Cc1ccc(N2C(=O)c3ccccc3[C@@H](C(=O)NCCN3CCOCC3)[C@@H]2c2ccc(CO)cc2)nc1`: the composite z-score was 0.0616 (inactive) in test [1] and 0.669 in the test with XIP peptide (Xip251-270). The z-score is 1.41 in test [2], -1.67 (inactive) in test [3], 0.0197 (inactive) in test [4] and 0.274 (inactive) in test [5].

`COc1ccc([Si](C)(C)[C@H]2[C@H](CC(=O)N(CCO)Cc3ccccc3)O[C@@]3(C(=O)N(Cc4ccc(N5C(=O)c6cccc7cccc5c67)cc4)c4ccccc43)[C@@H]2C)cc1`: the composite z-score in test [1] was 1.74 (inactive); in the test with XIP peptide (Xip251-270), 0.587. For the same compound, the z-score was -2.11 in test [2], -1.38 (inactive) in test [3], -0.664 (inactive) in test [4] and -0.393 (inactive) in test [5].

Regarding `CC(C)N1C(=O)[C@@]2(Cc3ccccc31)c1ccccc1C(=O)N(Cc1ccccc1)[C@H]2c1ccc(CO)cc1`, the composite z-score was -0.205 (inactive) in test [1] and -0.0467 in the test on XIP peptide (Xip251-270). Also, the z-score is -0.32 in test [2], -0.075 (inactive) in test [3], 0.273 (inactive) in test [4] and 0.685 (inactive) in test [5].

Consider `CC(C)c1ccc(NN2C(C(O)C(C)c3ccccc3)C=CC3C(=O)N(c4ccccc4)C(=O)C32)cc1` (stereo not given), for which the composite z-score in test [1] is 2.17 (inactive); with XIP peptide (Xip251-270), 0.77. Also, the z-score is -0.119 in test [2], -2.2 (inactive) in test [3], 0.545 (inactive) in test [4] and 0.739 (inactive) in test [5].

`CN1C(=O)C2C=CC(C(O)COCc3ccccc3)N(Nc3ccc([N+](=O)[O-])cc3[N+](=O)[O-])C2C1=O` (stereo not given): the figures for the composite z-score (in test [1]; in the test with XIP peptide (Xip251-270)) were 0.649 (inactive) and 0.544, respectively. Further, the z-score in test [2] was 0.391; in test [3], -4.41 (inactive); in test [4], -0.589 (inactive); in test [5] it was -0.803 (inactive).

On to `CO[C@H]1O[C@H](CO)[C@@H](OC(=O)Nc2cccc(F)c2)[C@H](OC(=O)Nc2ccc3c(c2)OCO3)[C@@H]1OC(=O)Nc1ccc2c(c1)OCO2`, for which the composite z-score in test [1] is 0.968 (inactive); in the test on XIP peptide (Xip251-270), 0.894. Besides, the z-score is -0.754 in test [2], -6.1 (inactive) in test [3], 0.223 (inactive) in test [4] and 0.613 (inactive) in test [5].

For `C[N+](C)(C)CCCC[C@@H]1NC(=O)[C@H]2C[C@@H](C(=O)O)[C@@H](c3ccc(O)cc3)N2C1=O`, the figures for the composite z-score (in test [1]; in the test with XIP peptide (Xip251-270)) were 0.154 (inactive) and 0.274, respectively. Further, the z-score in test [2] was 0.115; in test [3] it was -1.42 (inactive); in test [4], -0.349 (inactive); in test [5], -0.313 (inactive).

`CN(C)CCCCCCNC(=O)[C@@H]1C[C@@H]2C(=O)N[C@@H](CCCC[N+](C)(C)C)C(=O)N2[C@@H]1c1cccc(OCCO)c1`: the composite z-score in test [1] was 0.877 (inactive); with XIP peptide (Xip251-270), -0.0938. In addition, the z-score in test [2] was -0.143; in test [3] it was -1.8 (inactive); in test [4], 0.559 (inactive); in test [5], 0.952 (inactive).

As to `CCOC(=O)C[C@H]1[C@H](OC(=O)c2cc3ccccc3oc2=O)[C@@H](NC(=O)Cc2ccc(OC)cc2)c2cc(OCCCO)ccc2N1C(=O)Cc1ccc(OC)cc1`, the composite z-score was -0.0664 (inactive) in test [1] and 0.0609 in the test on XIP peptide (Xip251-270). In addition, the z-score in test [2] is -0.912; in test [3], -5.1 (inactive); in test [4], 0.212 (inactive); in test [5], 0.199 (inactive).

For `Cc1ccc(S[C@]2(C(=O)NC(C)C)CC(=O)N(Cc3ccccc3)[C@@H]2c2ccc(CO)cc2I)cc1`, the composite z-score was 1.69 (inactive) in test [1] and -0.304 in the test with XIP peptide (Xip251-270). The z-score in test [2] was -0.158; in test [3], -3.33 (inactive); in test [4], -0.641 (inactive); in test [5], -0.268 (inactive).

Turning to `O=C(NC1CC1)[C@@H]1c2ccccc2C(=O)N(C2CCCCC2)[C@H]1c1ccc(CO)cc1`, the results for the composite z-score (in test [1]; in the test with XIP peptide (Xip251-270)) were 0.969 (inactive) and 0.647, respectively. Further, the z-score in test [2] was -1.1; in test [3], -3.16 (inactive); in test [4], -0.312 (inactive); in test [5], -0.617 (inactive).

For the compound `O=C1C2C=CC(C(O)C(c3ccccc3)c3ccccc3)N(Nc3ccccc3F)C2C(=O)N1c1ccccc1` (stereo not given), the composite z-score in test [1] was 0.814 (inactive); in the test on XIP peptide (Xip251-270) it was 0.768. For the same compound, the z-score in test [2] was -0.373; in test [3], -2.65 (inactive); in test [4], 0.837 (inactive); in test [5], 0.29 (inactive).

For the origin of these results see PubChem BioAssay.
